Structures are written as SMILES. Activity calls are given as the source filed them.

Experiment [1] in a line: small molecules captured by biotinylated probe aFSTL3 – biochemical, small-molecule microarray, fluorescence 635/667, stem cell growth factor project, primary screen (AID 1064).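 Further: measures binding of the biotinylated anti-FSTL3 antibody to printed compounds.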 As to conditions: higher = more signal.
Experiment [2] in a line: binders from COS7 lysate, DM2A8 probe, primary screen, torsin A project, cell lysate, small-molecule microarray, fluorescence 635/667 (AID 1065). To be noted: higher = more signal, COS7 lysate expressing mutant human TOR1A.
Experiment [3] in a line: small molecules captured by biotinylated probe aFGF2 – biochemical, small-molecule microarray, fluorescence 635/667, stem cell growth factor project, primary screen (AID 1067).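 Further: measures binding of biotinylated aFGF2 protein to printed compounds on slides; z-score merges feature fluorescence and signal-to-noise across triplicate slides.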 As to conditions: higher = more signal.
Experiment [4] is described as follows: small molecules captured by biotinylated probe aFGF10 – biochemical, small-molecule microarray, fluorescence 635/667, stem cell growth factor project, primary screen (AID 1071).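 Further: score merges 667 nm spot intensity and signal to noise from triplicate slides.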 As to conditions: higher = more signal.
Experiment [5] deals with Neurogenic locus notch homolog protein 2 (Homo sapiens) (UniProt Q04721). Briefly: small molecules binding Notch2 protein – biochemical, small-molecule microarray, 635 nm fluorescence, stem cell growth factors, primary screen (AID 1073). As to conditions: higher = more signal.
For experiment [6], the target named is Pro-neuregulin-1, membrane-bound isoform (Homo sapiens) (UniProt Q02297). Nature of the experiment: small molecules binding neuregulin-1 protein – biochemical, small-molecule microarray, fluorescence 635/667, psychiatric disease protein project, primary screen (AID 1075).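 Further: score combines 667 nm spot fluorescence with signal to noise.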 To be noted: NRG1 binding, 635 nm fluorescence, higher = more signal.
The test system of experiment [7] is Neuregulin-1 EGF-like domain. Briefly: small molecules binding NRG1 EGF domain – biochemical, small-molecule microarray, 635 nm fluorescence, primary screen (AID 1081).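 Further: binding of the protein to compounds printed on small-molecule microarray slides.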 As to conditions: higher = more signal.
The nature of experiment [8]: FRG1 expression reporter modulators in myotubes – cell-based, C2C12 myotubes, firefly/Renilla luciferase, luminescence, FRG1 inhibition for FSHD, primary screen (AID 1084). As to conditions: FRG1 promoter luciferase, higher = more signal, called active from +8 up or from −8 down.
Experiment [9] can be described thus: small molecules captured by biotinylated probe aFST – biochemical, small-molecule microarray, fluorescence 635/667, stem cell growth factor project, primary screen (AID 1086).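 Further: score merges 667 nm fluorescence with signal-to-noise of each printed compound spot.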 As to conditions: higher = more signal.
Experiment [10] can be described thus: binders of probe aHhip on microarray, primary screen, stem cell growth factor project, biochemical, small-molecule microarray, fluorescence 635/667 (AID 1087).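 Further: score merges spot fluorescence at 667nm with spot signal to noise ratio.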 As to conditions: higher = more signal.
The test system of experiment [11] is PRMT1 (protein arginine N-methyltransferase 1). Briefly: small molecules binding arginine methyltransferase PRMT1 – biochemical, small-molecule microarray, 635 nm fluorescence, primary screen (AID 1088).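 Further: binding of Prmt1 protein to compounds spotted on small-molecule microarray slides.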 To be noted: higher = more signal.
Experiment [12] in a line: growth effects on S. cerevisiae YJM789 – YJM789 clinical isolate, OD600, 24 h, basal, primary screen (AID 1089).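 Further: growth of clinical yeast isolate S. cerevisiae YJM 789 seeded 1000 cells per well; test concentration not given here.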 To be noted: higher = more signal, called active from +8 up or from −8 down.
The nature of experiment [13]: S. pombe growth modifiers, basal conditions – strain 972, OD600, 24 h, no modulator, primary screen (AID 1090).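 Further: basal condition with compound alone and no growth modifier present; test concentration not given here.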 As to conditions: S. pombe 972 growth, higher = more signal, called active from +8 up or from −8 down.
A short description of experiment [14]: budding yeast growth modifiers under rapamycin – strain BY4716, OD600, 96 h, primary screen (AID 1091). Further: test concentration not given here. To be noted: S. cerevisiae BY4716 + rapamycin, higher = more signal, called active from +8 up or from −8 down.
The target of experiment [15] is Torsin-1A-interacting protein 2 (Homo sapiens) (UniProt Q8NFQ8). Nature of the experiment: small molecules binding lysate-expressed LULL1 – cell lysate, human LULL1 lysate, 635/667 nm fluorescence, primary screen (AID 1092).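 Further: probe is lysate of COS7 cells overexpressing human LULL1; score merges per-feature 667 nm fluorescence with signal-to-noise.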 To be noted: small-molecule microarray, hLULL1 lysate binding, 635 nm fluorescence; higher = more signal.
The nature of experiment [16]: optical density change of DRC41 E. coli – strain DRC41, OD650, 24 h, E. coli filamentation project, primary screen (AID 1093).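 Further: MC1000 strain lacking acrAB efflux and sulA so SOS filamentation is blocked; test concentration not given here.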 To be noted: E. coli DRC41 growth, higher = more signal, called active from +8 up or from −8 down.
A short description of experiment [17]: probe aLefty2 binding to arrayed compounds – biochemical, biotinylated probe, 635/667 nm fluorescence, primary screen (AID 1094).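 Further: score merges spot fluorescence near 667 nm with spot signal-to-noise ratio.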 As to conditions: small-molecule microarray, higher = more signal.
Experiment [18] concerns Noggin (protein binding on small-molecule microarray). Nature of the experiment: small molecules binding Noggin protein – biochemical, 635/667 nm fluorescence, primary screen (AID 1095).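 Further: score merges 667 nm feature fluorescence with signal to noise over triplicate slides.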 To be noted: 635 nm fluorescence, higher = more signal.
In experiment [19] the target is Neurogenic locus notch homolog protein 3 (Homo sapiens) (UniProt Q9UM47). Nature of the experiment: small molecules binding NOTCH3 protein – biochemical, 635/667 nm fluorescence, primary screen (AID 1096). As to conditions: small-molecule microarray, 635 nm fluorescence, higher = more signal.
Experiment [20] can be described thus: probe aEGFR binding to arrayed compounds – biochemical, biotinylated probe, 635/667 nm fluorescence, primary screen (AID 1097).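 Further: probe is a biotinylated anti-EGFR antibody binding compounds printed on slides; score combines fluorescence near 667 nm and signal to noise of each spot.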 To be noted: small-molecule microarray, higher = more signal.

Torsin-1A-interacting protein 2 (Homo sapiens), sequence (Q8NFQ8 whole entry, looked up): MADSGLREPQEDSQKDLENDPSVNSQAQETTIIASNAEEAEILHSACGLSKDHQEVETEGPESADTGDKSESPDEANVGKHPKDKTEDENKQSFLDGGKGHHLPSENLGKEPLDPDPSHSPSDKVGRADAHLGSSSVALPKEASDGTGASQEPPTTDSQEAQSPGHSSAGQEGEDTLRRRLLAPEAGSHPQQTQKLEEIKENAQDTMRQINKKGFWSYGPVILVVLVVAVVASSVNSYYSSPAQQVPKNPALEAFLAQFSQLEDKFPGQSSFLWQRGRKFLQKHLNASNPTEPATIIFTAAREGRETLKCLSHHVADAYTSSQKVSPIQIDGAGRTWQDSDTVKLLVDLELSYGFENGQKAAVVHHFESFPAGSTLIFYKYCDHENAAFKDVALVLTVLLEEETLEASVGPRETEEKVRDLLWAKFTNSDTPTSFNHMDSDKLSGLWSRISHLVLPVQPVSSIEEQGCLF
Neurogenic locus notch homolog protein 3 (Homo sapiens), sequence (Q9UM47 whole entry, looked up): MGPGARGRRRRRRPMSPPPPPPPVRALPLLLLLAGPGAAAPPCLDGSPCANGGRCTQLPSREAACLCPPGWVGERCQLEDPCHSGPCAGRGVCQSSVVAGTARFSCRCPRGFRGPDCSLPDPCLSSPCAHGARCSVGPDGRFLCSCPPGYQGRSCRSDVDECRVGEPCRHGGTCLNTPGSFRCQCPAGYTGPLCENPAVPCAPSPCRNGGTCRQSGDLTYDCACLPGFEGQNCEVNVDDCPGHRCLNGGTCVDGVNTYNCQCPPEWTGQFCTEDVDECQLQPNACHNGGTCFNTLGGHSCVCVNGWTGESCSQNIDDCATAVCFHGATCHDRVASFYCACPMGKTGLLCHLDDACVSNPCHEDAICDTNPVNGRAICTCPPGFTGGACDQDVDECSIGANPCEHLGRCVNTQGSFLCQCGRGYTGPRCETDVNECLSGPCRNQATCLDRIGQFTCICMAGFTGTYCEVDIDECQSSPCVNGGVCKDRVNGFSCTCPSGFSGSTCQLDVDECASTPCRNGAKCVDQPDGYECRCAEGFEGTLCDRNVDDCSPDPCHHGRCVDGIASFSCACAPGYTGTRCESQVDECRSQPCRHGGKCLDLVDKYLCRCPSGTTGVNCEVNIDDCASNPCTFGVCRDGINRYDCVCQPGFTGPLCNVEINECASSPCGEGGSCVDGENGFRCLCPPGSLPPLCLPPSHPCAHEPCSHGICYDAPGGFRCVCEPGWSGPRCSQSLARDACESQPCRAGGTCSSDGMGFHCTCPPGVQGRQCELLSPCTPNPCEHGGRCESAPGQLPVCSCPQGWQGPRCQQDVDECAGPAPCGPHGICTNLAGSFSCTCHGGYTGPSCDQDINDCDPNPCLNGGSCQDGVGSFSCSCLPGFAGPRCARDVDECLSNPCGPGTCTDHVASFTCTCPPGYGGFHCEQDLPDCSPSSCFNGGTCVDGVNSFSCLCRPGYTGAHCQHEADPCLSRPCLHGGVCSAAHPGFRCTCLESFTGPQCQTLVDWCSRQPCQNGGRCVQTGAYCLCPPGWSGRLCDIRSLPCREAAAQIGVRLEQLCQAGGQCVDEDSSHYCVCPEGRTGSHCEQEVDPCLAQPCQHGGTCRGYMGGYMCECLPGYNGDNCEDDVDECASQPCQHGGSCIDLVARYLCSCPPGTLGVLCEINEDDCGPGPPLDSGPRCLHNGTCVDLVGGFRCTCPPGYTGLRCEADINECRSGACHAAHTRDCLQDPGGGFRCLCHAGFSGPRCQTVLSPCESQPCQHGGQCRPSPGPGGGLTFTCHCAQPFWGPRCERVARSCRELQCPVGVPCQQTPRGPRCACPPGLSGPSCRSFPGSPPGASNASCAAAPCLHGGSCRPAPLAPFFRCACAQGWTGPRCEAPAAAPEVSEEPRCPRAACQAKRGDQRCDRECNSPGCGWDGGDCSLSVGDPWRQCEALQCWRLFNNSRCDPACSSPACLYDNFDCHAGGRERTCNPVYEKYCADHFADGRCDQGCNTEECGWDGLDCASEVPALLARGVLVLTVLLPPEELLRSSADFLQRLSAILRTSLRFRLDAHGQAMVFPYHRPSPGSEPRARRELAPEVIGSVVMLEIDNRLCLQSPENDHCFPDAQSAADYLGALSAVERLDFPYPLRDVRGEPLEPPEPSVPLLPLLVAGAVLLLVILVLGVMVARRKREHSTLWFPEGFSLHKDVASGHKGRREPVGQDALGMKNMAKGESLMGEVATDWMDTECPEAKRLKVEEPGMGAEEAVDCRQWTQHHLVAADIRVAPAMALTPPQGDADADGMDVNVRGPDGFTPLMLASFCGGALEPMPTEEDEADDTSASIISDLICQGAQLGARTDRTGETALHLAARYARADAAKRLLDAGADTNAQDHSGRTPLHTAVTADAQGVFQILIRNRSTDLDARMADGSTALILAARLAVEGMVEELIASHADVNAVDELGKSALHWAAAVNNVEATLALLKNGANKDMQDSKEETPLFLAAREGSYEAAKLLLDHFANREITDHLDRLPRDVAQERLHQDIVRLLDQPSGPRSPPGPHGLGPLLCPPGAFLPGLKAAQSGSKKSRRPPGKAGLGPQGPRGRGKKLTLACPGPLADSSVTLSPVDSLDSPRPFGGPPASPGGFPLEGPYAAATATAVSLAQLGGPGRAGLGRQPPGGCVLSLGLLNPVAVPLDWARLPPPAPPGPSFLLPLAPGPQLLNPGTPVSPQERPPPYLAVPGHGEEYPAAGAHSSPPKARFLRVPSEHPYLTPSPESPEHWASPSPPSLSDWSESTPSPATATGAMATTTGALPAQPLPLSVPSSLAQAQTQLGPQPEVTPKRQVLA
Pro-neuregulin-1, membrane-bound isoform (Homo sapiens), sequence (Q02297 whole entry, looked up, the tested form may be a part, canonical isoform): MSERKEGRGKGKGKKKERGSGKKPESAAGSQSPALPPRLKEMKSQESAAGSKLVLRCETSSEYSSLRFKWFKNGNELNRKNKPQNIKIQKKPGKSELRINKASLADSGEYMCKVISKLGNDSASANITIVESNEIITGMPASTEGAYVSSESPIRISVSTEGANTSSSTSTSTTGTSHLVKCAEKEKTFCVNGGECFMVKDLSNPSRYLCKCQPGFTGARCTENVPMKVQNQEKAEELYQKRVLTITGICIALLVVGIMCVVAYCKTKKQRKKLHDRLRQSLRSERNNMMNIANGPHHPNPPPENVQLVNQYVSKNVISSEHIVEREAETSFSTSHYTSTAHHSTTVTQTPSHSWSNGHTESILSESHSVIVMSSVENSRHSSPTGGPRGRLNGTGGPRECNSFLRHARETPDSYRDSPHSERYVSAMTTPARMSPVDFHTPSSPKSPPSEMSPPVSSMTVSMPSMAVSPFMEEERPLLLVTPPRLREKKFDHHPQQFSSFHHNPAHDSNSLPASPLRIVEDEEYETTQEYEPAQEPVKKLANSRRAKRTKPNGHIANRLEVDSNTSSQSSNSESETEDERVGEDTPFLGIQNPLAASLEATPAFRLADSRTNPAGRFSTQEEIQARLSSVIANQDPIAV

In the case of `O=C1[C@H]2[C@H]3[C@H](O)[C@H](O)CC(=NO[C@@H]4O[C@H](CO)[C@@H](O)[C@H](O)[C@H]4O)[C@H]3CC[C@H]2C(=O)N1C1CCCCC1`, the composite z-score is -0.332 in [1]; 1.49 in [2]; -0.0659 in experiment [3]; -0.0948 in experiment [4]; 0.028 in experiment [5]; -0.197 in experiment [6]. Besides, the composite z-score was 0.995 in experiment [7]; 0.276 in experiment [9]; 0.841 in experiment [10]; 1.55 in experiment [11]; 1.58 in [15]; -0.0652 in experiment [17]. The values for the composite z-score in [18], in [19] and in [20] were 1.36, 0.308 and -0.12, respectively. In addition, the z-score was -0.225 (inactive) in [8]; -0.546 (inactive) in [12]; 0.506 (inactive) in [13]; -0.0694 (inactive) in experiment [14]; 0.15 (inactive) in experiment [16].

On to `COc1ccc(-c2nc3c(c4c2C[C@H](C)OC4)CN(CCC(C)C)CC3)cc1`, for which the composite z-score in [1] was -0.256; in experiment [2], 0.39; in experiment [3], -0.123; in experiment [4], 0.644; in [5], 1.04; in [6], 0.114. Moreover, the composite z-score in experiment [7] is 0.917; in [9] it was 0.414; in experiment [10], -0.189; in [11] it was 1.31; in [15], 1.5; in experiment [17], -0.142. For the same compound, the composite z-score came out at 0.501 in experiment [18], 0.982 in [19] and 0.167 in experiment [20]. The z-score in [8] is -0.145 (inactive); in experiment [12], 0.382 (inactive); in [13], -0.692 (inactive); in [14] it was 0.0635 (inactive); in experiment [16] it was 0.618 (inactive).

As for `COCCOC(=O)N1C(=O)[C@@]2(c3cc(C#CCNC(N)=O)ccc31)[C@H](c1ccccc1OCCO)N1[C@H](c3ccccc3)[C@H](c3ccccc3)OC(=O)[C@H]1[C@@H]2C(=O)N1CCN(c2ncccn2)CC1`, the composite z-score in experiment [1] amounted to 0.202; in [2], 1; in experiment [3], 0.0019; in [4], 1.15; in experiment [5], 1.27; in experiment [6], 1.27. Also, the composite z-score was 0.955 in experiment [7]; 0.141 in [9]; -0.0618 in experiment [10]; 1.44 in [11]; 2.22 in experiment [15]; 0.065 in experiment [17]. The composite z-score is 0.43 in experiment [18], 0.572 in [19] and -0.0271 in experiment [20]. Moreover, the z-score is -1.69 (inactive) in experiment [8]; -0.0197 (inactive) in experiment [12]; 2.11 (inactive) in [13]; 3.85 (inactive) in experiment [14]; 0.961 (inactive) in experiment [16].

Consider `COC(=O)CC=C[C@@H](C)[C@H](OC)c1ccccc1Br`, for which the composite z-score in experiment [1] is -0.297; in [2] it was 1.46; in experiment [3] it was -0.0514; in [4] it was 0.178; in experiment [5] it was 0.119; in experiment [6] it was -0.171. The composite z-score in experiment [7] was -0.26; in experiment [9] it was -0.155; in [10] it was 0.275; in [11], 0.0909; in experiment [15], 0.154; in experiment [17], -0.188. Also, the values for the composite z-score in experiment [18], in experiment [19] and in experiment [20] were 0.462, -0.105 and -0.113, respectively. Moreover, the z-score was 1.08 (inactive) in experiment [8]; 0.703 (inactive) in experiment [12]; -0.636 (inactive) in experiment [13]; -0.417 (inactive) in [14]; 0.469 (inactive) in experiment [16].

As to `COCC1=C2[C@@H](CCc3ccccc3)OB(O)C[C@@H]2n2c(=O)n(-c3ccccc3)c(=O)n2C1`, the composite z-score is -0.163 in experiment [1]; -0.106 in experiment [2]; -0.0695 in [3]; 0.882 in [4]; 0.112 in experiment [5]; -0.391 in [6]. The composite z-score in [7] is 0.751; in [9] it was -0.373; in experiment [10] it was -0.236; in experiment [11] it was -0.162; in experiment [15], 0.332; in experiment [17], -0.166. In addition, the composite z-score in experiment [18] is 0.264; in experiment [19], -0.26; in experiment [20], -0.145. Also, the z-score is -3.23 (inactive) in experiment [8]; 0.114 (inactive) in [12]; -0.591 (inactive) in experiment [13]; -0.644 (inactive) in experiment [14]; 0.203 (inactive) in experiment [16].

Turning to `C[C@@H]1C=CCC(=O)OC[C@H](C)C(=O)N2CCC[C@H]2C(=O)OC1`, the composite z-score was -0.586 in experiment [1]; 2.45 in experiment [2]; -0.178 in experiment [3]; 0.349 in [4]; 0.285 in experiment [5]; -0.824 in experiment [6]. The composite z-score in experiment [7] is 1.04; in experiment [9], 0.165; in experiment [10], -0.0296; in experiment [11] it was 1.54; in [15] it was 0.0414; in experiment [17], -0.0971. Also, the figures for the composite z-score in [18], in experiment [19] and in experiment [20] were 1.7, 0.677 and 0.228, respectively. Further, the z-score in [8] is 0.465 (inactive); in experiment [12], -0.407 (inactive); in [13], 0.334 (inactive); in [14], 0.356 (inactive); in [16], 0.325 (inactive).
